NCOA1 inh = SRC1 coactivator transcriptional activity inhibitors, primary screen, cell-based, luminescence; Nuclear receptor coactivator 1 (Homo sapiens), Q15788; HEK293 GAL4-SRC1 luciferase reporter; inhibition, % at 3.6 µM; 360,000 compounds, 0.12% hits;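 active means inhibition above the campaign mean plus 3 SD, with each screening campaign given its own cutoff, cut at about 60% in these data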
LRH-1 inv ag = LRH-1 (NR5A2) inverse agonists, primary screen, cell-based, luminescence, HEK293T, StAR-luciferase reporter. Nuclear receptor subfamily 5 group A member 2 (Homo sapiens), O00482. AID 602396, 2012. inhibition, % at 3.6 µM. 360,000 compounds, 0.13% hits. LRH-1 transfected, 24 h;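 active means inhibition above the mean inhibition of all tested compounds plus 3 SD, cut at about 73% in these data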
Efflux pump inh = inhibitors of Candida efflux pumps in yeast, primary screen, S. cerevisiae, Nile Red, multiplex; AID 485275, 2010; inhibition, % at 10 µM; S. cerevisiae Candida pump triplex; 330,000 compounds, 0.44% hits;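 active means plate passing quality check with inhibition over a set limit, or well fluorescence over plate mean plus 4 SD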;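 further: Nile Red retained in pooled yeast measured as flow cytometry median fluorescence; higher means more Nile Red kept so more efflux inhibition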
COUP-TFII inh = NR2F2 transcriptional activity inhibitors, primary screen, cell-based, luciferase reporter, HEK293T, luminescence; 370,000 compounds, 0.7% hits; HEK293T NGFI-A luciferase reporter; inhibition, % at 8.6 µM; AID 686940, 2013;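 active means inhibition above a per-plate cutoff, mean inhibition of test wells between control levels plus 3 SD, cut at about 38% in these data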;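 further: cells cotransfected with COUP-TFII expression vector driving the NGFI-A reporter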
Target sequence (P24468 whole entry, looked up): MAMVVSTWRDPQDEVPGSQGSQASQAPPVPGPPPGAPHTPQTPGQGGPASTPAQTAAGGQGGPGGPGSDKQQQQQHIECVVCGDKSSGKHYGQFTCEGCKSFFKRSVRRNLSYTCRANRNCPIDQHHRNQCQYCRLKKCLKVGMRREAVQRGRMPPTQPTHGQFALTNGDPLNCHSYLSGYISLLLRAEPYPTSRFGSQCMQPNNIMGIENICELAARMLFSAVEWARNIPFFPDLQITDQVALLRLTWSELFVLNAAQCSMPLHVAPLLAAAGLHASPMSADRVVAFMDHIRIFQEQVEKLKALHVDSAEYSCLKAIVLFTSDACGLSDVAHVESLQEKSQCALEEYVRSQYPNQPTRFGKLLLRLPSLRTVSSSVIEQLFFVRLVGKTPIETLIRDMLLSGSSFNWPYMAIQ
NCOA2 inhibitor = inhibition of GAL4-SRC2 driven luciferase reporter, primary screen, SRC2 inhibitor project, cell-based, luminescence | HEK293 GAL4-SRC2 luciferase reporter | inhibition, % at 9 µM | 370,000 compounds, 0.17% hits | AID 651957, 2012;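 active means inhibition above the mean inhibition of all tested compounds plus 3 SD, set per campaign, cut at about 52% in these data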
NCOA3 inh = SRC3 coactivator transcriptional activity inhibitors, primary screen, cell-based, luminescence | Nuclear receptor coactivator 3 (Homo sapiens), Q9Y6Q9 | HEK293 GAL4-SRC3 luciferase reporter | inhibition, % at 3.6 µM | 360,000 compounds, 0.17% hits;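 active means inhibition above a per-campaign cutoff, the mean of all compounds plus 3 SD, cut at about 60% in these data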;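 further: higher means less SRC3-driven luciferase light from the GAL4 reporter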
Cmpd fluor yeast = counter-screen for efflux pump inhibitors: compound fluorescence. fluorescence ratio to DMSO, % at 10 µM. shares compounds with Efflux pump inh. 1,700 compounds, 4% hits. S. cerevisiae AD/pABC3, flow cytometry. AID 588517;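 active means fluorescence ratio to DMSO above its plate's cutoff, the plate mean ratio plus 5 SD, cut at about 210% in these data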;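 further: unstained yeast with no Nile Red so the signal is compound autofluorescence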
CaMdr1 efflux inh = inhibitors of Candida albicans Mdr1 efflux, confirmation, flow cytometry, singleplex, Cherry Pick1 set; S. cerevisiae AD/CaMDR1, Nile Red efflux; inhibition, % at 10 µM; 1,700 compounds, 1% hits; shares compounds with Efflux pump inh; in the data active means inhibition above about 26%;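 further: higher means more Nile Red retained so more efflux inhibition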
Cdr2 pump inh = inhibitors of Candida albicans Cdr2 efflux pump, confirmation, S. cerevisiae AD/CaCDR2, flow cytometry, cherry pick 1, singleplex; AID 588520, 2011; Nile Red retention; Nile Red retention ratio vs DMSO, % at 10 µM; 1,700 compounds, 4% hits; shares compounds with Efflux pump inh; in the data active means Nile Red retention ratio vs DMSO above about 190%;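 further: higher ratio means more blocking of Cdr2 efflux of the dye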
Cdr1 pump inh = inhibitors of Candida albicans Cdr1 efflux pump, confirmation, S. cerevisiae AD/CaCDR1, flow cytometry, cherry pick 1, singleplex; 1,700 compounds, 1% hits; AID 588522, 2011; Nile Red efflux; shares compounds with Efflux pump inh; inhibition, % at 10 µM;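 active means inhibition above the screen-wide mean plus twice its standard deviation, cut at about 32% in these data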
Numbers stand for hits; . = inactive; / = no result shown. A selection: hits, their analogues and other compounds. The true share with any hit is near 1.2%.

SMILES	NCOA1 inh	LRH-1 inv ag	Efflux pump inh	COUP-TFII inh	NCOA2 inhibitor	NCOA3 inh	Cmpd fluor yeast	CaMdr1 efflux inh	Cdr2 pump inh	Cdr1 pump inh
COC(=O)c1cccc(-n2nnnc2SCC(=O)Nc2nc3c(s2)CCCC3)c1	.	.	1.5	.	.	.	.	.	.	.
Cc1cc(C)c(N(C(=O)CN2C(=O)c3ccccc3S2(=O)=O)C(C(=O)NCC2CCCO2)c2ccc(F)cc2)c(C)c1 (centres undefined)	.	.	22	.	.	.	.	.	.	.
CCN1/C(=C/C=C/c2sc3ccccc3[n+]2CC)Sc2ccccc21	.	.	.	/	/	.	/	/	/	/
O=C1N[C@@H](Cc2ccccc2)C(=O)N2[C@H]1C[C@]1([C@]34C[C@H]5C(=O)N[C@@H](Cc6ccccc6)C(=O)N5[C@H]3N(S(=O)(=O)c3ccccc3)c3ccccc34)c3ccccc3N(S(=O)(=O)c3ccccc3)[C@H]21	.	.	0.8	.	.	.	.	.	.	.
Nc1nonc1-n1nnc(C(=O)N/N=C/c2ccccc2Cl)c1COc1ccc(F)cc1	.	.	.	.	.	.	.	.	.	.
Oc1ccccc1CNc1ccc2c(c1)OCCO2	.	.	.	.	.	.	/	/	/	/
FC(F)(F)c1nc(-c2ccncc2)ncc1-c1nnnn1-c1ccccc1	.	.	.	.	.	.	/	/	/	/
COc1ccc(OCc2cc(C(=O)N(C)C3CCOC3)no2)c(Cl)c1 (centres undefined)	.	.	.	.	.	.	.	.	.	.
N#C/C(=C/c1ccc(-c2ccc(Br)cc2)o1)C(=O)NC1CCCCC1	.	.	1.7	.	.	.	.	.	.	.
COc1ccc(C(=O)Nc2nc3ccccc3s2)c(OC)c1	89	93	.	99	93	91	/	/	/	/
O=C(OCc1ccccc1)N1CCC2CC1c1cc(NCCc3ccccc3)ccc12 (centres undefined)	.	.	/	.	.	.	/	/	/	/
C=CCCC[C@H]1OC(=O)[C@H](C)NC(=O)[C@H](C(C)C)NC(=O)[C@@H]2CCCN2C(=O)[C@H](Cc2ccccc2)OC(=O)[C@@H](C(C)C)N(C)C(=O)[C@H](C(C)C)NC(=O)C1(C)C	/	/	/	.	.	/	/	/	/	/
COc1cc2c(cc1OC)C(c1c(-c3c(Cl)cccc3Cl)noc1C)=NCC2	.	.	/	.	.	.	/	/	/	/
COc1ccccc1CC(=O)Nc1ccc(S(=O)(=O)N2CCN(C)CC2)cc1	.	.	.	.	.	.	/	/	/	/
O=C(O)[C@@H]1CCCN(S(=O)(=O)c2cccc3cccnc23)C1	.	.	.	.	.	.	/	/	/	/
CCSc1cc(N2CCOCC2)nc(-c2ccccc2)n1	.	.	.	.	.	.	.	.	.	.
COCCNc1ncnc2c1ncn2[C@H]1CN(Cc2ccco2)C[C@@H](CO)O1	.	.	/	.	.	.	/	/	/	/
O=C(Nc1ccccc1O)c1cc2cc(Br)ccc2oc1=O	.	.	1.3	.	.	.	.	.	.	.
CCN1CCN(CCNC(=O)C2CCCN(Cc3nc(-c4cccc(Cl)c4)oc3C)C2)CC1 (centres undefined)	.	.	.	.	.	.	/	/	/	/
CC(=C/C(=O)O)/C=C/c1ccco1	.	.	2.4	.	.	.	.	.	.	.
